From PubChem BioAssay (NCI)
Compounds without any hit were thinned out: in the full panel of roughly 79,000, 15% have a hit. Calls of active or inactive are those of the source. Cut-off read from the data, not from the text of the source: active = growth inhibition above about 70%; inactive = the rest.

Assay: NCI Yeast Anticancer Drug Screen. Data for the wt2 strain (AID 169);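 note: 0% = growth of vehicle-treated yeast cultures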
Conditions: S. cerevisiae wt2 strain growth inhibition, hits give high values
Method: Growth inhibition of yeast strains with defined genetic alterations is measured as a screen for potential anti-cancer activity. Selected strains with alterations in DNA damage repair or cell cycle control were exposed to compounds and growth inhibition was measured relative to vehicle treated controls. The strain used in this assay is wt2

Measured: growth inhibition

O=C1NC(c2c(Cl)cccc2Cl)Nc2ccccc21 (stereo not given)
inactive: at 1.2 µM -28% | at 3.7 µM -32% | at 11.0 µM -26% | at 33.0 µM 39%
active: at 100.0 µM 89%

c1ccc2c(c1)ccc1c3ccncc3ccc21
active: at 11.0 µM 80% | at 33.0 µM 99% | at 100.0 µM 96%
inactive: at 1.2 µM -3% | at 3.7 µM 0%

Cc1cc(C)c(N2C(=O)CC(Sc3ccccc3N)C2=O)c(C)c1 (stereo not given)
inactive: at 1.2 µM -14% | at 3.7 µM -19% | at 11.0 µM -1% | at 33.0 µM -8% | at 100.0 µM 19%

S=c1[nH]nc(-c2ccc(Cl)cc2)s1
active: at 100.0 µM 96%
inactive: at 1.2 µM -28% | at 3.7 µM -21% | at 11.0 µM -28% | at 33.0 µM 69%

Nc1ccc(S(=O)(=O)Nc2ccc(Nc3c4ccccc4nc4ccccc34)cc2)cc1
inactive: at 1.2 µM -42% | at 3.7 µM -39% | at 11.0 µM -38% | at 33.0 µM -30% | at 100.0 µM 60%

CC(C)(O)c1ccccc1C(c1ccccc1)c1ccccc1
inactive: at 1.2 µM -9% | at 3.7 µM -10% | at 11.0 µM -12% | at 33.0 µM -10% | at 100.0 µM -17%

COc1cc(/C=C/c2sc3ccccc3[n+]2C)ccc1N(C)C
inactive: at 1.2 µM 0% | at 3.7 µM -1% | at 11.0 µM -2% | at 33.0 µM 62%
active: at 100.0 µM 97%

COC(=O)CSc1nnc(CSc2ccc(Cl)cc2)n1-c1ccccc1
inactive: at 1.2 µM -1% | at 3.7 µM 1% | at 11.0 µM -1% | at 33.0 µM 1% | at 100.0 µM 4%
